Results filed as inconclusive are left out. More than one record can exist for a structure, and the calls need not agree. Calls of active or inactive are those of the source. Rule for the calls, unless noted: active = hit-call score of the fitted dose curve at least 0.9, where 1 is the maximum; inactive = score below 0.9.
Tests used:
[1] = target: human RAR-related Orphan Receptor gamma (RORg), RORC (gene 6097) (UniProt P51449); experiment: ATG_RORg_TRANS: Attagene TRANS-FACTORIAL HepG2 Assay for human RAR-related Orphan Receptor gamma (RORg) (AID 2283011; active = hit-call score of the fitted dose curve at least 0.9, where 1 is the maximum)
How it was run: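 Readout: reporter transcript induction (RT-PCR, fluorescent primer extension, capillary electrophoresis) after 24 h compound exposure of transiently transfected HepG2 cells carrying a RORg-Gal4 chimera and GAL4-UAS reporters; DMSO served as baseline, with increasing signal fitted.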

[2] = target: human Retinoid X Receptor beta (RXRb), RXRB (gene 6257) (UniProt P28702); experiment: ATG_RXRb_TRANS: Attagene TRANS-FACTORIAL HepG2 Assay for human Retinoid X Receptor beta (RXRb) (AID 2283013; active = hit-call score of the fitted dose curve at least 0.9, where 1 is the maximum)
How it was run: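 After a 24 h incubation with test chemical, transfected HepG2 cells carrying NR-Gal4 fusions and GAL4-UAS reporter transcription units yield RNA whose reporter cDNA is FAM-labelled, HpaI-cut and sized by capillary electrophoresis; increases over DMSO are scored.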

[3] = target: human Vitamin D Receptor (VDR), VDR (gene 7421) (UniProt P11473); experiment: ATG_VDR_TRANS: Attagene TRANS-FACTORIAL HepG2 Assay for human Vitamin D Receptor (VDR) (AID 2283022; active = hit-call score of the fitted dose curve at least 0.9, where 1 is the maximum)
How it was run: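 HepG2 cells were transiently transfected with multiple GAL4-UAS reporter units, so signal reflects exogenous chimeric receptor-Gal4 activity. After 24 h compound exposure, reporter mRNA was measured by RT-PCR, fluorescent labelling and capillary electrophoresis, fitted for gain of signal versus DMSO.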

[4] = read-out: Interleukin-1 alpha (IL1a), IL1A (gene 3552); experiment: BSK_BE3C_IL1a: BioMAP Diversity Plus: BE3C Assay for Interleukin-1 alpha (IL1a) Biomarker Activity (AID 2283016); conditions: primary human bronchial epithelial cells; actives raise or lower the signal
How it was run: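 Measured in human lung primary bronchial epithelial cells: IL-1a by ELISA at 24 h after dosing, with bidirectional fitting against DMSO.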

[5] = read-out: Monocyte Chemoattractant Protein-1 (MCP1), CCL2 (gene 6347); experiment: BSK_4H_MCP1: BioMAP Diversity Plus: 4H Assay for Monocyte Chemoattractant Protein-1 (MCP1) Biomarker Activity (AID 2283018); conditions: primary human endothelial cells (HUVEC); actives raise or lower the signal
How it was run: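 Primary human umbilical vein endothelium is exposed to chemical for 24 h before MCP-1 is assayed by ELISA. Concentration-response fitted bidirectionally relative to DMSO.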

[6] = read-out: Human Leukocyte Antigen - DR isotype (HLADR), HLA-DRA (gene 3122); experiment: BSK_3C_HLADR: BioMAP Diversity Plus: 3C Assay for Human Leukocyte Antigen - DR isotype (HLADR) Biomarker Activity (AID 2283019); conditions: primary human endothelial cells (HUVEC); actives raise or lower the signal;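 note: ELISA of cell-surface HLA-DR on HUVEC 24 h after dosing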
How it was run: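 Primary human umbilical vein endothelial cells (3C system) were dosed with compound and cell-surface HLA-DR was quantified by ELISA at 24 h. Activity was fitted bidirectionally against DMSO as negative control and baseline.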

[7] = read-out: Interleukin-8 (IL8), CXCL8 (gene 3576); experiment: BSK_3C_IL8: BioMAP Diversity Plus: 3C Assay for Interleukin-8 (IL8) Biomarker Activity (AID 2283020); conditions: primary human endothelial cells (HUVEC); actives raise or lower the signal
How it was run: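 Using DMSO-treated wells as the baseline, bidirectional curve fitting was applied to ELISA-measured IL-8 from human umbilical vein endothelial cultures sampled 24 h after compound addition.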

[8] = read-out: Monokine induced gamma interferon (MIG), CXCL9 (gene 4283); experiment: BSK_3C_MIG: BioMAP Diversity Plus: 3C Assay for Monokine induced gamma interferon (MIG) Biomarker Activity (AID 2283021); conditions: primary human endothelial cells (HUVEC); actives raise or lower the signal
How it was run: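 ELISA-measured MIG in dosed HUVEC 3C cultures at 24 h, analysed by bidirectional fitting with DMSO defining baseline activity.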

[9] = BSK_3C_SRB: Viability Assessment in the BioMAP Diversity Plus: 3C Assay (AID 2283023); conditions: primary human endothelial cells (HUVEC);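 note: fitted both ways against DMSO so a hit may be signal rise or drop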
How it was run: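 Primary human umbilical vein endothelial cells in the 3C system were read 24 h after compound dosing. Total protein was stained with 0.1% sulforhodamine B after 10% TCA fixation and read at 560 nm, with bidirectional fitting against DMSO as baseline.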

[10] = read-out: Matrix Metallopeptidase 1 (MMP1), MMP1 (gene 4312); experiment: BSK_BE3C_MMP1: BioMAP Diversity Plus: BE3C Assay for Matrix Metallopeptidase 1 (MMP1) Biomarker Activity (AID 2283024); conditions: primary human bronchial epithelial cells; actives raise or lower the signal
How it was run: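 In this multiplexed primary-cell system, human bronchial epithelium received chemicals for 24 h before an ELISA for MMP1. Values reflect bidirectional fits normalised to the DMSO baseline.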

[11] = read-out: Pselectin, SELP (gene 6403); experiment: BSK_4H_Pselectin: BioMAP Diversity Plus: 4H Assay for Pselectin Biomarker Activity (AID 2283026); conditions: primary human endothelial cells (HUVEC); actives raise or lower the signal
How it was run: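 Bidirectional fits against DMSO gave the endpoint. Cells: primary human umbilical vein endothelium, chemical-treated for 24 h before ELISA detection of P-selectin.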

[12] = BSK_4H_SRB: Viability Assessment in the BioMAP Diversity Plus: 4H Assay (AID 2283027); conditions: primary human endothelial cells (HUVEC);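 note: cells exposed to compound for 24 h before staining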
How it was run: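 Cytotoxicity readout: sulforhodamine B (0.1%) staining of total protein after 10% TCA fixation, measured at 560 nm in human umbilical vein endothelium at 24 h. DMSO set the baseline; fitting was bidirectional.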

[13] = BSK_BE3C_SRB: Viability Assessment in the BioMAP Diversity Plus: BE3C Assay (AID 2283028); conditions: primary human bronchial epithelial cells
How it was run: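 Human primary bronchial epithelial cells were exposed to test chemicals for 24 h. Total protein in parallel cultures was then measured by staining with 0.1% sulforhodamine B after 10% TCA fixation, with absorbance read at 560 nm. Activity was fitted bidirectionally against DMSO.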

[14] = read-out: Thrombomodulin, THBD (gene 7056); experiment: BSK_3C_Thrombomodulin: BioMAP Diversity Plus: 3C Assay for Thrombomodulin Biomarker Activity (AID 2283029); conditions: primary human endothelial cells (HUVEC); actives raise or lower the signal
How it was run: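 In a multiplexed primary-cell system, human umbilical vein endothelium received chemical and was assayed 24 h later for thrombomodulin by ELISA. Parallel cultures were SRB-stained (0.1% SRB after 10% TCA fixation, read at 560 nm) to flag cytotoxicity.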

[15] = target: Retinoic acid receptor RXR-alpha (Homo sapiens) (UniProt P19793); experiment: ATG_RXRa_TRANS: Attagene TRANS-FACTORIAL HepG2 Assay for human Retinoid X Receptor alpha (RXRa) (AID 2283012; active = hit-call score of the fitted dose curve at least 0.9, where 1 is the maximum)
How it was run: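 Chimeric NR-GAL4 trans-activation in HepG2, 24 h treatment; reporter transcripts quantified by fluorescence on capillary electrophoresis, analysed for upward change from DMSO.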

[16] = read-out: Monocyte Chemoattractant Protein-1 (MCP1), CCL2 (gene 6347); experiment: BSK_3C_MCP1: BioMAP Diversity Plus: 3C Assay for Monocyte Chemoattractant Protein-1 (MCP1) Biomarker Activity (AID 2283017); conditions: primary human endothelial cells (HUVEC); actives raise or lower the signal
How it was run: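 Primary human umbilical vein endothelial cells (3C system) were exposed to test chemical for 24 h, after which MCP-1 was quantified by ELISA. Activity was fitted bidirectionally against DMSO as negative control and baseline.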

[17] = target: human Thyroid Receptor alpha (THRa1), THRA (gene 7067) (UniProt P10827); experiment: ATG_THRa1_TRANS: Attagene TRANS-FACTORIAL HepG2 Assay for human Thyroid Receptor alpha (THRa1) (AID 2283014; active = hit-call score of the fitted dose curve at least 0.9, where 1 is the maximum)
How it was run: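 HepG2 cells transiently transfected with multiplexed GAL4-UAS reporter units for exogenous chimeric THRa1-Gal4; reporter mRNA measured 24 h after dosing by RT-PCR, 6-FAM labelling, HpaI digestion and capillary electrophoresis. Gain-of-signal fitted versus DMSO baseline.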

[18] = read-out: E-selectin (Homo sapiens) (UniProt P16581); experiment: BSK_3C_Eselectin: BioMAP Diversity Plus: 3C Assay for Eselectin Biomarker Activity (AID 2283015); conditions: primary human endothelial cells (HUVEC); actives raise or lower the signal;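 note: cell surface E-selectin protein quantified by ELISA 24 h after dosing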
How it was run: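 Primary human umbilical vein endothelial cells (3C system) were dosed with chemical and cell-surface E-selectin measured by ELISA 24 h later. Bidirectional curve fitting used DMSO as negative control and baseline.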

Measured: AC50

Sequence of human Thyroid Receptor alpha (THRa1), THRA (gene 7067) (P10827 whole entry, looked up, the tested form may be a part): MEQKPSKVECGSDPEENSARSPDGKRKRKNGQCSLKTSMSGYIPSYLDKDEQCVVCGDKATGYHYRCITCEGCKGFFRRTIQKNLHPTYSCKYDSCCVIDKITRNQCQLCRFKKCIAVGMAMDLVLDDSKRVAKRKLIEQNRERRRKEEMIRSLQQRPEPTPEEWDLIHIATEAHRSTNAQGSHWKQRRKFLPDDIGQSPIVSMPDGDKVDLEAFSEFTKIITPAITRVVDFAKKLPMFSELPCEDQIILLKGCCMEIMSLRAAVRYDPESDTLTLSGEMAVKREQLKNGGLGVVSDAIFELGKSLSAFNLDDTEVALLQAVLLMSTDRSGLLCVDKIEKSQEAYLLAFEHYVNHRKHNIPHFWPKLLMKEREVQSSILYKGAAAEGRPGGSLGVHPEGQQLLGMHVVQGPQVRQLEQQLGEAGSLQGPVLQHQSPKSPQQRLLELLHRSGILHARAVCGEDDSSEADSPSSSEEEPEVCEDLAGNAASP
Sequence of human Vitamin D Receptor (VDR), VDR (gene 7421) (P11473 whole entry, looked up, the tested form may be a part): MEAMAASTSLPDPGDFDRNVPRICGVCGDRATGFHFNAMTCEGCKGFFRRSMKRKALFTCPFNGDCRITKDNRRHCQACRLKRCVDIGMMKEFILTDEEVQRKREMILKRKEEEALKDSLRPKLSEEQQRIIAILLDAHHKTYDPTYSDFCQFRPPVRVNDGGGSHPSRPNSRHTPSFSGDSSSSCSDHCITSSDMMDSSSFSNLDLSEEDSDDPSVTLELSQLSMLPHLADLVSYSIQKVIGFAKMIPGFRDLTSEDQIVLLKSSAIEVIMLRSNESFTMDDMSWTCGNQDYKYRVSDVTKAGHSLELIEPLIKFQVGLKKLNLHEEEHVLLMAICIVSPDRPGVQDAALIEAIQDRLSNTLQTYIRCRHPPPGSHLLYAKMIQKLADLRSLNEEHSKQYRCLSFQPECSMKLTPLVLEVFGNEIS
Sequence of human Retinoid X Receptor beta (RXRb), RXRB (gene 6257) (P28702 whole entry, looked up, the tested form may be a part): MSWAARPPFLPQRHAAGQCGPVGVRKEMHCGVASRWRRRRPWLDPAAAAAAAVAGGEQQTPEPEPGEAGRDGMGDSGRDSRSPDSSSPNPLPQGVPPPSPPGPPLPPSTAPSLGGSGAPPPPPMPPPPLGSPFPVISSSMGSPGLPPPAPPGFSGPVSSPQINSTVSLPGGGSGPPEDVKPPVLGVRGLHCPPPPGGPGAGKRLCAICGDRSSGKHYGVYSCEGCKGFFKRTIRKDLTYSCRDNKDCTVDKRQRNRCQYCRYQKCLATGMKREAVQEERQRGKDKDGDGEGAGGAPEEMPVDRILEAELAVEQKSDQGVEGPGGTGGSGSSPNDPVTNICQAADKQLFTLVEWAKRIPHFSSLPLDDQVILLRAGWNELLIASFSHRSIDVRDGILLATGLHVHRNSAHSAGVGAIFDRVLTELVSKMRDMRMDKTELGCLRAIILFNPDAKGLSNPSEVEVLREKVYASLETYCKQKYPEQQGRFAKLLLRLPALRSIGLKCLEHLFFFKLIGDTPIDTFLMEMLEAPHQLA
Sequence of Retinoic acid receptor RXR-alpha (Homo sapiens) (P19793 whole entry, looked up, the tested form may be a part): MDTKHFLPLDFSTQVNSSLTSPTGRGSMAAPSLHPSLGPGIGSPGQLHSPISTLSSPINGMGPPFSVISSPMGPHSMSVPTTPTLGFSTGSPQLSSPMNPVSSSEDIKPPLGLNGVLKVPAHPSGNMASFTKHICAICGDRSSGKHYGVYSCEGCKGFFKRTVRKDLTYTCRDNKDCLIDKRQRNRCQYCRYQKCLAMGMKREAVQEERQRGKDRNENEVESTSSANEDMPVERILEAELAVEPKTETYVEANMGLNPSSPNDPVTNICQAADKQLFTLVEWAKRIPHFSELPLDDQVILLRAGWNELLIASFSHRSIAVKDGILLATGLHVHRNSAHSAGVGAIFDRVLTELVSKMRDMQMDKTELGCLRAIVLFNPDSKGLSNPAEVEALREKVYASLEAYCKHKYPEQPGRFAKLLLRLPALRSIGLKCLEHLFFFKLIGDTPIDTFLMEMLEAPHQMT
Sequence of E-selectin (Homo sapiens) (P16581 whole entry, looked up): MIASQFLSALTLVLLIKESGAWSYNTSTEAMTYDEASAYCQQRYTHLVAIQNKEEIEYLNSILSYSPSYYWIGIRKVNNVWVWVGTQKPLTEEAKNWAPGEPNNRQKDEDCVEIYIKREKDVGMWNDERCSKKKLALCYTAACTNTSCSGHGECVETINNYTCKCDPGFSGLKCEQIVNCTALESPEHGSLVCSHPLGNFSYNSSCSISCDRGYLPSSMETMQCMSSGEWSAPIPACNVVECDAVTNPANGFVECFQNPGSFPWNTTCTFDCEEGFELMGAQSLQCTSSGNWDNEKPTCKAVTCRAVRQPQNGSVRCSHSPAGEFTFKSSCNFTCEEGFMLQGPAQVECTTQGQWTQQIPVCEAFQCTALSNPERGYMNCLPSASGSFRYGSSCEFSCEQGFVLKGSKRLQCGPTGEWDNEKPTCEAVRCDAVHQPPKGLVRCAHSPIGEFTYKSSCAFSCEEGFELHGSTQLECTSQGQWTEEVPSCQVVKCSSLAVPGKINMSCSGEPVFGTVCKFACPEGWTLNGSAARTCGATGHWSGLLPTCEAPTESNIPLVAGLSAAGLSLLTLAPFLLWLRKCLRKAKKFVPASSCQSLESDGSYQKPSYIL
Sequence of human RAR-related Orphan Receptor gamma (RORg), RORC (gene 6097) (P51449 whole entry, looked up, the tested form may be a part): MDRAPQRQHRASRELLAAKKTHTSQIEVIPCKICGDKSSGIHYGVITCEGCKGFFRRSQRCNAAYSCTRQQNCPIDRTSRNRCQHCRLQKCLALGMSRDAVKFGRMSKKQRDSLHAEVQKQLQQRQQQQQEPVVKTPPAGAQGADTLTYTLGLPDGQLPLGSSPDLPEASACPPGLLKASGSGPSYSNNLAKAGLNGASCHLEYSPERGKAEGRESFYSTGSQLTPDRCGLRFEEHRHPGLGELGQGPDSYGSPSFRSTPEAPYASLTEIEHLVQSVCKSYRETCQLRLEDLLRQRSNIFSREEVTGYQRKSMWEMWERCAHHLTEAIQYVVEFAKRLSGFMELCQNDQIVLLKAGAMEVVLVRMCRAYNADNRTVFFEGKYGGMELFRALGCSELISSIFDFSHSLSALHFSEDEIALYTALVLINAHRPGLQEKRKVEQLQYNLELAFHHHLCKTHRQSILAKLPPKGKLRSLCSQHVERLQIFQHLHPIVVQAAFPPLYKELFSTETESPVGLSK

O=C(OCCOCCOCCOC(=O)c1ccccc1)c1ccccc1
inactive: [1] | [2] | [3]

OCC(F)(F)C(F)(F)C(F)(F)C(F)(F)C(F)(F)C(F)F
not listed: [2] | [15] | [16] | [17] | [18]
inactive: all other assays above

CC(C)OC(=O)c1ccccc1C(=O)OC(C)C
inactive: [15]
active: [2] 18.9 µM

Nc1ccc(Oc2cccc(Oc3ccc(N)cc3)c2)cc1
inactive: [1] | [3]

O=C(O)C(F)(OC(F)(F)C(F)(OC(F)(F)C(F)(OC(F)(F)C(F)(F)C(F)(F)F)C(F)(F)F)C(F)(F)F)C(F)(F)F (stereo not given)
not listed: [2] | [3] | [14] | [17] | [18]
inactive: all other assays above

O=S(=O)(OCC(F)F)C(F)(F)F
not listed: [2] | [13] | [14] | [17] | [18]
inactive: all other assays above

OCC(F)(F)C(F)(F)C(F)(F)C(F)(F)C(F)(F)C(F)(F)F
active: [9] 58.5 µM | [11] 43.6 µM
inactive: [1] | [2] | [17] | [18] | [4] | [16] | [5] | [6] | [7] | [8] | [3] | [9] | [10] | [11] | [12]

O=C(O)C(F)(F)C(F)(F)OC(F)(F)F
not listed: [2] | [3] | [13] | [14] | [15] | [16]
inactive: all other assays above

FC(F)(F)C(F)(F)C(F)(F)C(F)(F)C(F)(F)C(F)(F)CCS
not listed: [2] | [13] | [18]
inactive: all other assays above
